This passage reports Percent Effect results from ChEMBL document CHEMBL3988442, “University of Dundee, Small-Polar-MMV Screening Library” (2021).

The target in assay [1] is T1, Aspartate--tRNA(Asp/Asn) ligase (Mycobacterium tuberculosis (strain ATCC 25618 / H37Rv)) (UniProt P9WFW3). Note: in the data most compounds retested in dose-response had high values.
T1 sequence (whole entry): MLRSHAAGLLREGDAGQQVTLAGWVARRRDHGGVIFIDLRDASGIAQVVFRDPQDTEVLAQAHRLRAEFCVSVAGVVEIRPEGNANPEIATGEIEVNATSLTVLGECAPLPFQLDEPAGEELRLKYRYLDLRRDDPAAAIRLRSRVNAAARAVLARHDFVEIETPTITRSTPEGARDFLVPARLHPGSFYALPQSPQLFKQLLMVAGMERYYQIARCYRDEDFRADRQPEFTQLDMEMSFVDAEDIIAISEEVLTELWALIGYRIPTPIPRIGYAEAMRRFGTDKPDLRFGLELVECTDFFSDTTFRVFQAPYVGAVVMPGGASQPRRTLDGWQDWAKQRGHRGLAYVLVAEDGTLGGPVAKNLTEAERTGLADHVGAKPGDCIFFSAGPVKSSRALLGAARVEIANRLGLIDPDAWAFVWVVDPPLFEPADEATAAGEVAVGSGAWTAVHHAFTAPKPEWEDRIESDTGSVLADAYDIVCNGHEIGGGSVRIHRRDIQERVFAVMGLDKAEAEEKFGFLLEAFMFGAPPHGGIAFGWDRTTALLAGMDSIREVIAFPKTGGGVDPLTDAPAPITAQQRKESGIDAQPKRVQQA
As to the kind of experiment: Assay for Asp RNA synthetase-1 from Mycobacterium tuberculosis. Format: functional. Further details: scale not given: direction of the effect not stated beside the values. To be noted: 30 µM.

In assay [2] the target is Shiga toxin 2 (Escherichia coli O157:H7) (UniProt P09385+P09386). Description: E. coli 0.157:H7 Shiga Toxin SOP - stx2 screening assay. To be noted: 30 µM. Format: functional. Further details: scale not given: direction of the effect not stated beside the values.

Consider `COC(=O)C1CCN(C(=O)c2ccc(C)c(NS(C)(=O)=O)c2)CC1`, for which the Percent Effect was -1.09% in assay [1] and -2.45% in assay [2].

`O=C(NCCNc1ncccn1)C1CCN(c2ncccn2)CC1`: the Percent Effect was -0.874% in assay [1] and 5.72% in assay [2].

In the case of `COc1ccc(CN(C)CC2(O)CCN(C(=O)c3cccn3C)C2)cc1` (configuration not stated), the Percent Effect in assay [1] is 2.04%; in assay [2] it was -5.84%.

For the compound `CC(=O)c1cccc(S(=O)(=O)N2CSCC2C(=O)NCC(F)(F)F)c1` (configuration not stated), the Percent Effect in assay [1] was -1.82%; in assay [2], -13.6%.

As to `NC(=O)c1cc(C2CCCN(CCOCC(F)(F)F)C2)n[nH]1` (configuration not stated), the Percent Effect in assay [1] was -1.37%; in assay [2], -3.62%.

On to `Cc1cc(C)n(CC2CCCN2C(=O)c2ccc3[nH]nnc3c2)n1` (configuration not stated), for which the values for the Percent Effect in assay [1] and in assay [2] were 3.71% and -26.6%, respectively.

Turning to `COc1cc(CNCc2c(C)nn(C)c2N(C)C)ccn1`, the Percent Effect in assay [1] came to 3.75%; in assay [2] it was 13%.

Regarding `CC(C)CCN1CCC2(CC1)CN(C(=O)c1cnccn1)CCO2`, the Percent Effect in assay [1] is -0.349%; in assay [2], -0.912%.

As for `CCn1cc(NC(=O)NCC(c2cccs2)N(C)C)cn1` (configuration not stated), the Percent Effect in assay [1] is -1.06%; in assay [2] it was 24.9%.

For the compound `Cc1ccc(Cc2cnc(NC(=O)C3CNC(=O)N3)s2)cc1F` (configuration not stated), the Percent Effect in assay [1] is -6.24%; in assay [2], -17.9%.

Regarding `CCOCCCNC(=O)c1nn(CC)cc1Cl`, the figures for the Percent Effect in assay [1] and in assay [2] were -5.87% and -47.7%, respectively.

As for `Cc1nn(C)c(N(C)C)c1CNCCNS(C)(=O)=O`, the Percent Effect in assay [1] was -4.66%; in assay [2], 17.7%.

As for `COc1ccc(C(=O)N(C)Cc2nnc3ccccn23)c(OC)c1`, the Percent Effect amounted to 0.49% in assay [1] and 24.6% in assay [2].

As to `Cc1cc(CN2CCCC2c2noc(C3CC3)n2)c2ccccc2n1` (configuration not stated), the Percent Effect was found to be 2.68% in assay [1] and 9.51% in assay [2].

Turning to `Cc1nc[nH]c1CN1C[C@@H]2CC[C@H](C1)N(C(=O)CCc1cnn(C)c1)C2`, the figures for the Percent Effect in assay [1] and in assay [2] were 0.752% and 5.79%, respectively.

Turning to `CCCc1n[nH]c(C2CN(C(=O)c3cc(F)ccc3OC)CCO2)n1` (configuration not stated), the Percent Effect in assay [1] came out at 0%; in assay [2] it was 29.8%.

Consider `O=C(c1cc[nH]n1)N1CCCC1C1CCN(Cc2ccccc2)CC1` (configuration not stated), for which the Percent Effect in assay [1] was 6.59%; in assay [2] it was -28.1%.

In the case of `N#CC1(C(=O)Nc2ccc(OC(F)F)cc2)CCCC1`, the Percent Effect in assay [1] was 3.4%; in assay [2], -2.03%.

Take `COc1ccc(Br)c(C(=O)N2CCC(c3n[nH]c(C4CC4)n3)CC2)c1`: the Percent Effect in assay [1] was 0.422%; in assay [2], -39.5%.

For `CCOCC(O)CN1CCN(C(=O)C2CC2)CC1` (configuration not stated), the Percent Effect in assay [1] is 1.82%; in assay [2], 21.4%.

Regarding `CCOC(C)c1nc(CN2CCC(CNC(C)=O)CC2)cs1` (configuration not stated), the Percent Effect in assay [1] was -2.51%; in assay [2], 3.11%.

As to `COc1ccc(OC)c(NC(=O)NCC(O)c2ccc(F)c(F)c2)c1` (configuration not stated), the values for the Percent Effect in assay [1] and in assay [2] were 4.09% and -0.389%, respectively.

In the case of `c1csc(N2CCCN(Cc3nc(C4CC4)no3)CC2)n1`, the Percent Effect was -1.91% in assay [1] and 12.8% in assay [2].

In the case of `Cc1ccc(C(=O)N2CCC3(CCN(C(=O)c4cccnc4)C3)CC2)o1`, the Percent Effect is 5.85% in assay [1] and -10.6% in assay [2].

In the case of `CN(C)Cc1cc(=O)n2c(n1)CN(C(=O)Cc1ccsc1)CCC2`, the Percent Effect in assay [1] is -1.04%; in assay [2], -17%.

`Cc1cc(CNc2cc(Cl)ccc2Cl)no1`: the Percent Effect in assay [1] is -1.12%; in assay [2] it was 2.51%.

Turning to `COCCc1ncc(CN2CCC(Oc3ccccc3C)CC2)cn1`, the Percent Effect was determined as 1.13% in assay [1] and 1.32% in assay [2].

Take `Cc1ccc(CN2C[C@@H]3COC[C@H](NS(C)(=O)=O)[C@@H]3C2)o1`: the Percent Effect is 3.2% in assay [1] and -0.0539% in assay [2].

On to `Cc1nc(C)c(CC(=O)Nc2nnc(C)s2)c(=O)[nH]1`, for which the Percent Effect in assay [1] is -2.12%; in assay [2], 19%.

For `O=C1OC2(CCNCC2)CN1CC(=O)N1CCCC1c1ccco1` (configuration not stated), the Percent Effect is -0.636% in assay [1] and -9.63% in assay [2].

On to `O=C(NS(=O)(=O)c1ccc2c(c1)OCCO2)c1ccc(Br)cc1F`, for which the Percent Effect in assay [1] worked out at 1.56%; in assay [2], 8.44%.

Consider `Cc1cn2c(n1)CCC(NC(=O)c1nc(C)ncc1Cl)C2` (configuration not stated), for which the Percent Effect in assay [1] amounted to 1.79%; in assay [2], 12.5%.

Regarding `COC(=O)c1sccc1S(=O)(=O)N1CCC(Oc2ncccc2Cl)CC1`, the Percent Effect in assay [1] was -5.87%; in assay [2] it was 4.83%.

With `CCC(=O)N1CCc2nc3cc(OC)c(OC)cc3c(=O)n2CC1`, the Percent Effect in assay [1] was -5.4%; in assay [2], -7.9%.

In the case of `CN(CCN1CCCCC1)C(=O)c1cc(CN2CCOCC2)on1`, the Percent Effect is 5.72% in assay [1] and -1.02% in assay [2].

In the case of `CCOCCn1nc(C)cc1C(=O)N1CC[C@](C)(O)[C@H](C)C1`, the Percent Effect in assay [1] was -4.03%; in assay [2], 4.67%.

For the compound `CCc1ncc2c(n1)CN(CC(=O)NCCOc1ccccc1)CC2`, the Percent Effect in assay [1] was found to be 2.89%; in assay [2] it was 23.5%.

Regarding `CCn1nc(-c2ccccc2F)ccc1=O`, the Percent Effect was 0.691% in assay [1] and -6.78% in assay [2].

Turning to `CC(C)N(C)Cc1nnc2n1CCN(Cc1ccncc1)CC2`, the Percent Effect in assay [1] stood at 3.87%; in assay [2], 1.49%.

`Cc1noc(C)c1CN1CCN(Cc2nccn2C)CC1`: the Percent Effect in assay [1] was -5.33%; in assay [2] it was -1.2%.

On to `Cn1ccnc1CN1CCCC1c1noc(C2CC2)n1` (configuration not stated), for which the Percent Effect was -0.426% in assay [1] and -7.56% in assay [2].

Turning to `Cc1ccc(-n2nnc(CC(=O)N3CCSCC3)c2C)cc1`, the Percent Effect is 2.79% in assay [1] and -35.4% in assay [2].

Consider `Cc1cc(C(=O)N2CCCC(n3ccnc3C)C2)c(C)s1` (configuration not stated), for which the Percent Effect in assay [1] was -4.25%; in assay [2], -6.7%.

Turning to `Cc1ccc(C(=O)N2CCC3(CCC(=O)N(CC(N)=O)C3)CC2)c(O)c1`, the results for the Percent Effect in assay [1] and in assay [2] were -0.585% and -12.4%, respectively.

On to `CCN(CC1CCOC1)C(=O)Nc1ccc(-n2cncn2)nc1` (configuration not stated), for which the Percent Effect is -0.722% in assay [1] and -25.9% in assay [2].

`CC(C)COC(C)C(=O)NCc1ccc(N(C)C)cc1` (configuration not stated): the figures for the Percent Effect in assay [1] and in assay [2] were 5.65% and -8.68%, respectively.

On to `Cn1cccc1CCC(=O)N1CCC2(CC1)c1ccccc1CC2O` (configuration not stated), for which the Percent Effect in assay [1] is 2.11%; in assay [2] it was -22.3%.

Regarding `CCC(=O)N1CCC(c2nnc(Cn3cccn3)n2C2CC2)CC1`, the results for the Percent Effect in assay [1] and in assay [2] were -6.07% and -3.53%, respectively.

As to `CC(C)COC(C)C(=O)NCc1ccc(OC(C)C)nc1` (configuration not stated), the values for the Percent Effect in assay [1] and in assay [2] were 1.79% and 9.54%, respectively.

Consider `Cc1cc(C)n(CCC(=O)N2CCC(c3nc(C(C)C)no3)CC2)n1`, for which the Percent Effect in assay [1] was 2.47%; in assay [2] it was -18.2%.

For `CCN(CC)CCNC(=O)c1cc(C(C)C)nc(N2CCCC2)n1`, the Percent Effect was 2.18% in assay [1] and -34% in assay [2].
